Reference: PubChem BioAssay (NCI)
The panel holds about 83,000 compounds, 20% with a hit somewhere; the sample as a whole holds those more often.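 48-hour exposure, single concentration, 96-well plates; percent growth endpoint where 0 means no net growth. Active: below 10.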 Calls of active or inactive are those of the source.

The molecules below were run on MDA-MB-468 breast (assay: NCI-60 one-dose screen, 48 h (100 = growth as untreated, 0 = no growth, -100 = all killed)). Details: 10 µM unless noted.

Row | Structure (SMILES) | growth
1 | COc1cc(O)c2c(c1)[C@H]1O[C@@H]1C[C@H](O)[C@H](O)C(=O)/C=C\C[C@H](C)OC2=O | -1.54% (active)
2 | Oc1c(Cl)cc(Cl)c(Cl)c1CNCCNCc1c(O)c(Cl)cc(Cl)c1Cl | 2.91% (active)
3 | O=C1C=C(Cl)C(=O)c2ccccc21 | -6.29% (active)
4 | O=[N+]([O-])c1ccc(N/N=C(\C(=N/Nc2ccc([N+](=O)[O-])cc2[N+](=O)[O-])c2ccccc2)c2ccccc2)c([N+](=O)[O-])c1 | 86.4% (inactive)
5 | Cc1cc(C)c2c(NC(=O)Nc3ccc(Cl)c(Cl)c3)n[nH]c2n1 | 109% (inactive)
6 | CC(C)CC1NC(C)(C)CO1 (configuration not stated) | 108% (inactive)
7 | COc1cc2ncn3c(=O)c4c5c(sc4nc3c2cc1OC)CCCC5 | 101% (inactive)
8 | COC(=O)c1ccc(NC(N)=NCC(C)(C)COc2ccc(C(F)(F)F)cc2)nc1 | 17.1% (inactive)
9 | CCOC(=O)N1C2CCC(C2)N1C(=O)OCC | 105% (inactive)
10 | O=S(=O)(Nc1ccc(I)cc1Cl)c1ccc(-c2cnc(C3CC3)o2)cc1 | 20.1% (inactive)
11 | CC(C)(O)c1cccc(F)c1 | 93.8% (inactive)
12 | O=C(NCCCNc1cc(-c2cn(-c3ccccc3)nc2-c2cccc(O)c2)ccn1)Nc1cccc(C(F)(F)F)c1 | 11.2% (inactive)
13 | c1ccc(OCc2nnc(-c3ccc(Oc4ccccc4)cc3)o2)cc1 | 111% (inactive)
14 | COc1cc(-c2ccc(-c3ccc(C(=N)N)cc3)s2)cc(OC)c1OC | -22.8% (active)
15 | COc1cnc2c(c1)C(=O)c1c-2n(CCCN2CCNCC2)c(=O)c2cc(F)ccc12 | -27.9% (active)
16 | C[C@@H](O)[C@H]1C(=O)N2C(C(=O)O)=C(SC3CN[C@H](C(=O)N(C)C)C3)[C@H](C)[C@H]12 (some centres not stated) | 100% (inactive)
17 | Cc1cn(-c2nc3c(c(NCc4ccccc4)n2)COCC3)c2cccc(C(N)=O)c12 | 114% [0.5 µM] (inactive)
18 | CCc1c(Nc2ccc(C)cc2)[nH]c(N)nc1=S | 97.3% (inactive)
19 | NCCNC(=O)c1cccc(COc2ccccc2NC(=O)c2cc(Br)c(Br)[nH]2)c1 | 85.1% (inactive)
20 | O=S(=O)(NCCCNc1nccc(-c2c(-c3cccc(F)c3)nc3occn23)n1)c1ccc(F)cc1 | 26.7% (inactive)
21 | N#CC1(C#N)C2=C(CCCC2)NC(c2c(F)cccc2Cl)C1(C#N)C#N (configuration not stated) | 53% (inactive)
22 | N#Cc1c2c(c(N)[nH]c1=O)C(=O)NC2(O)c1ccccc1 (configuration not stated) | 104% (inactive)
23 | Cc1cccc2nc3ccccc3c(Nc3ccc(NS(C)(=O)=O)cc3)c12 | 67.9% (inactive)
24 | CC1(C)NCCC[C@]2(C)[C@H]3CC[C@@H]4[C@H]5[C@H](C(=O)/C=C/c6ccco6)CC[C@]5(CO)CC[C@@]4(C)[C@]3(C)CC[C@@H]12 | 87.9% (inactive)
25 | O=C(CCN1CCCC1)Nc1ccc2c(NCc3ccc(F)cc3)c3ccccc3nc2c1 | -46.1% (active)
26 | COc1ccc(Cn2cc3c(c2)-c2oncc2CC3)cc1OC | -7.7% (active)
27 | COc1ccc(C2CC(c3ccc(Cl)cc3)=NN2/C=C2\SC(=S)N(NC(=O)Cc3ccccc3Nc3c(Cl)cccc3Cl)C2=O)cc1 (configuration not stated) | 75.2% (inactive)
